Laboratory results reported in ChEMBL document CHEMBL3988442, “University of Dundee, Small-Polar-MMV Screening Library” (2021).
Screen size: about 66,000 compounds; about 960 (1.5%) showed an effect of 50% or more. The full list was thinned out, with strong results kept by preference.

System: Trypanosoma brucei
Assay: Trypanosoma brucei 72 hour study
Assay type: functional, organism-based
Set-up: scale not given: in the data most compounds retested in dose-response had high values

SMILES: COc1ccc(CNC(C)Cn2cccn2)c(OC)c1OC.Cl (centres undefined)
- Percent Effect (30.3 µM, […]): 4.713%
- Percent Effect (10 mM, 10 mM as filed; unlikely as a test dose): -54.3%

SMILES: COc1cc(CNC(C)Cn2ccnc2)cc2c1OCO2.Cl (centres undefined)
- Percent Effect (30.3 µM, […]): 4.669%

SMILES: COc1cc(CNCC(O)c2ccc(C)cc2)cc2c1OCCO2.Cl (centres undefined)
- Percent Effect (30 µM, 30.03 µM): 42.56%

SMILES: COc1cc(CNCC(O)c2ccc(F)c(F)c2)cc2c1OCO2 (centres undefined)
- Percent Effect (30 µM, 30.03 µM): 4.493%

SMILES: COc1cc(CNCC(O)c2ccc(C)cc2)cc2c1OCO2.Cl (centres undefined)
- Percent Effect (30.3 µM, […]): 100.7%

SMILES: COc1cc(CNC(C)Cn2cccn2)cc2c1OCO2.Cl (centres undefined)
- Percent Effect (30.3 µM, […]): -1.111%

SMILES: COc1cc(CNCC(O)c2cccc(F)c2)cc2c1OCO2.Cl (centres undefined)
- Percent Effect (30.3 µM, […]): 81.63%

SMILES: Cl.Cl.c1cncc(COC[C@@H]2CCC[C@@]23CNCCO3)c1
- Percent Effect (30.3 µM, […]): -44.98%

SMILES: CC(C)N1CCC2(CC1)C(=O)N(CCN(C)C)c1ccccc12.O=C(O)C(F)(F)F.O=C(O)C(F)(F)F
- Percent Effect (30.3 µM, […]): 5.685%

SMILES: O=C(O)C(F)(F)F.O=C(O)C(F)(F)F.O=C(O)C(F)(F)F.c1ccc(CN2CC[C@@H]3[C@@H](CO[C@@H]3CNc3ncccn3)C2)nc1
- Percent Effect (30.3 µM, […]): -6.943%

SMILES: COc1ccc(CN2C[C@@H]3OCCN(c4ncccn4)[C@@H]3C2)cc1.O=C(O)C(F)(F)F.O=C(O)C(F)(F)F
- Percent Effect (30 µM, 30.03 µM): -40.73%

SMILES: COc1cc2nc(NCc3ccc(C)nc3)nc(N)c2cc1OC
- Percent Effect (30.3 µM, […]): 100.6%

SMILES: O=C(C[C@@H]1COC[C@H]2CN(C3CCC3)C[C@@H]12)NCc1cccnc1.O=C(O)C(F)(F)F.O=C(O)C(F)(F)F
- Percent Effect (30.3 µM, […]): 12.19%

SMILES: COc1ccc(CCNCc2c(C)nn(C)c2N(C)C)cc1OC.Cl
- Percent Effect (30.3 µM, […]): -31.69%

SMILES: O=C(c1cnn2c1OCCC2)N1CCC2(CC1)OCCO2
- Percent Effect (30 µM, 30.03 µM): 55.16%

SMILES: O=C(c1ccccc1-n1cnnn1)N1CCC2(CC1)OCCO2
- Percent Effect (30 µM, 30.03 µM): -25.19%

SMILES: O=C(c1ccc(Cl)cc1-n1cnnn1)N1CCC2(CC1)OCCO2
- Percent Effect (30 µM, 30.03 µM): -30.99%

SMILES: Cn1ccnc1NC[C@@H]1CCC[C@@H]2CN(Cc3cccnc3)C[C@@H]21.O=C(O)C(F)(F)F
- Percent Effect (30.3 µM, […]): -5.749%

SMILES: CN1C[C@H](NC(=O)c2cscn2)[C@@H]2OCCC[C@@H]21.O=C(O)C(F)(F)F
- Percent Effect (30.3 µM, […]): -88.97%

SMILES: COCCNC(=O)[C@@]12CCO[C@@H]1CCN(Cc1ccncc1)C2.O=C(O)C(F)(F)F.O=C(O)C(F)(F)F
- Percent Effect (30 µM, 30.03 µM): 13.68%

SMILES: c1ccc(CO[C@H]2C[C@@H]3CN(Cc4cncnc4)C[C@@H]3C2)cc1
- Percent Effect (30.3 µM, […]): -7.208%

SMILES: c1ccc(CO[C@H]2C[C@@H]3CN(Cc4cccnc4)C[C@@H]3C2)cc1
- Percent Effect (30.3 µM, […]): 51.09%

SMILES: Cc1ncc(CN2C[C@H]3C[C@H](OCc4ccccc4)C[C@H]3C2)cn1
- Percent Effect (30.3 µM, […]): 6.96%

SMILES: CN(C)CCN1CCN(Cc2nccs2)Cc2cccnc21.O=C(O)C(F)(F)F.O=C(O)C(F)(F)F.O=C(O)C(F)(F)F
- Percent Effect (30.3 µM, […]): -78.15%

SMILES: O=C(NCCc1ccccn1)[C@@]12CCO[C@@H]1CCN(C1CCC1)C2.O=C(O)C(F)(F)F.O=C(O)C(F)(F)F
- Percent Effect (30.3 µM, […]): 7.888%

SMILES: O=C(O)C(F)(F)F.O=C(O)C(F)(F)F.c1ccc(OCC2C[C@@H]3[C@@H](C2)OCCN3CC2CCOCC2)nc1 (some centres undefined)
- Percent Effect (30.3 µM, […]): -46.45%

SMILES: CC(C)c1nc(CC(=O)N2CCN(C)CC2c2ccccc2)cs1 (centres undefined)
- Percent Effect (30 µM, 30.03 µM): -91.57%

SMILES: CCN1CCN(Cc2nc(CC(C)C)no2)CC1
- Percent Effect (10 µM): -12.44%

SMILES: CCN1CCN(Cc2csc(C(C)C)n2)CC1
- Percent Effect (30.3 µM, […]): 81.77%

SMILES: COCCCNc1c(C#N)c2c(c3nncn13)CN(C)CC2.Cl
- Percent Effect (30 µM, 30.03 µM): -37.83%

SMILES: Cl.Cl.c1ccc(COC[C@H]2CCC[C@@]23CNCCO3)nc1
- Percent Effect (30.3 µM, […]): -51.33%

SMILES: O=C(O)C(F)(F)F.O=C(O)C(F)(F)F.c1cnc(N2CCO[C@H]3CN(CC4CCOCC4)C[C@H]32)nc1
- Percent Effect (30.3 µM, […]): -91.37%

SMILES: O=C(O)C(F)(F)F.c1cc(CN2CC[C@@H]3CN(c4cnccn4)C[C@@H]3C2)ccn1
- Percent Effect (30.3 µM, […]): -4.355%

SMILES: COc1cc(CNC(C)Cn2cccn2)cc2c1OCCO2.Cl (centres undefined)
- Percent Effect (30.3 µM, […]): -12.29%
- Percent Effect (10 mM, 10 mM as filed; unlikely as a test dose): -15.19%

SMILES: COc1cc(CNCC(O)c2ccccc2F)cc2c1OCO2 (centres undefined)
- Percent Effect (30.3 µM, […]): 55.14%

SMILES: COc1cc(CNC(C)Cn2ccnc2)cc2c1OCCO2 (centres undefined)
- Percent Effect (30.3 µM, […]): -9.51%

SMILES: COc1cc(CNCC(O)c2ccc(F)cc2F)cc2c1OCO2 (centres undefined)
- Percent Effect (30.3 µM, […]): 68.01%

SMILES: Cc1nc(CN2CCN3C[C@H](Oc4cncnc4)C[C@H]3C2)cs1.O=C(O)C(F)(F)F.O=C(O)C(F)(F)F
- Percent Effect (30.3 µM, […]): -64.45%

SMILES: Cc1cnc(N2CC3(CCN(Cc4cccnc4)C3)C2)nc1.O=C(O)C(F)(F)F.O=C(O)C(F)(F)F
- Percent Effect (30.3 µM, […]): -6.103%

SMILES: O=C(O)C(F)(F)F.O=C(O)C(F)(F)F.c1cnc(N2CCN3C[C@H](Oc4cncnc4)C[C@H]3C2)nc1
- Percent Effect (30.3 µM, […]): -14.25%

SMILES: CCN1CCc2c(cccc2NC(=O)CN(C)C2CCSC2)C1 (centres undefined)
- Percent Effect (30 µM, 30.03 µM): -20.21%

SMILES: O=C(O)C(F)(F)F.c1cncc(CN2C[C@H]3CCC[C@@H](CNc4cnccn4)[C@H]3C2)c1
- Percent Effect (30.3 µM, […]): -2.256%

SMILES: Cc1ccc(CN2CC[C@]3(C[C@H](OCc4ccccn4)CO3)C2)o1.O=C(O)C(F)(F)F.O=C(O)C(F)(F)F
- Percent Effect (30 µM, 30.03 µM): 4.871%

SMILES: O=C(c1ccc2c(c1)COC2)N1CCC(Nc2ccccc2)CC1
- Percent Effect (30 µM, 30.03 µM): 15.22%

SMILES: O=C(Cc1c[nH]c2ccccc12)N1CCC(Nc2ccccc2)CC1
- Percent Effect (30.3 µM, […]): -16.2%

SMILES: O=C(c1cc2cc(F)ccc2[nH]1)N1CCC(Nc2ccc(F)cc2)CC1
- Percent Effect (30.3 µM, […]): 86.11%

SMILES: O=C(O)C(F)(F)F.O=C(O)C(F)(F)F.O=C(O)C(F)(F)F.c1cc(CN2CCO[C@H]3[C@H](OCCN4CCCC4)CC[C@@H]32)ccn1
- Percent Effect (30.3 µM, […]): -7.413%

SMILES: C[C@H]1C[C@H]2CN(Cc3ccccn3)CC[C@@H]2O1.O=C(O)C(F)(F)F.O=C(O)C(F)(F)F
- Percent Effect (30 µM, 30.03 µM): -2.942%

SMILES: CCOCCN1C[C@@H]2CCCO[C@@H]2[C@H](NC(=O)c2cnoc2C)C1.O=C(O)C(F)(F)F
- Percent Effect (30.3 µM, […]): -87.51%

SMILES: O=C(Cc1csc(-c2ncccn2)n1)N1CCN2CCCCC2C1 (centres undefined)
- Percent Effect (30 µM, 30.03 µM): -4.944%

SMILES: O=C(c1csc(-c2ncccn2)n1)N1CCN2CCCCC2C1 (centres undefined)
- Percent Effect (30 µM, 30.03 µM): 9.676%

SMILES: O=C(Cc1ccc(-n2cccn2)cc1)N1CCN2CCCCC2C1 (centres undefined)
- Percent Effect (30 µM, 30.03 µM): 56.58%

SMILES: CCS(=O)(=O)N1CCc2ccc(NC(=O)Nc3cccc(C#N)c3)cc21
- Percent Effect (30 µM, 30.03 µM): 29.43%

SMILES: O=C(O)C(F)(F)F.O=C(O)C(F)(F)F.O=C1CC[C@@H]2[C@@H](CCN2Cc2ccccn2)N1CC1CC1
- Percent Effect (30.3 µM, […]): 9.459%

SMILES: CC(N)Cc1ccccc1Sc1ccc(O)cc1.CC(N)Cc1ccccc1Sc1ccc(O)cc1.O=C(O)C(=O)O (centres undefined)
- Percent Effect (30 µM, 30.03 µM): 73.02%

SMILES: CC(N)Cc1ccccc1Sc1ccccc1.O=C(O)/C=C\C(=O)O (centres undefined)
- Percent Effect (30 µM, 30.03 µM): 99.41%

SMILES: CNC(C)Cc1ccccc1Sc1ccc(O)cc1.Cl (centres undefined)
- Percent Effect (30 µM, 30.03 µM): -13.84%

SMILES: O=C(O)C(F)(F)F.O=C(O)C(F)(F)F.c1cncc(O[C@H]2CC[C@H]3[C@H]2OCCN3C2CCCC2)c1
- Percent Effect (30 µM, 30.03 µM): -21.55%

SMILES: CN(C)[C@@H]1CN(C(=O)Cc2cccs2)[C@@H]2CCCO[C@H]12.O=C(O)C(F)(F)F
- Percent Effect (30.3 µM, […]): -91.09%

SMILES: COCCN1CC[C@]2(CN(Cc3cccnc3)C[C@H]2C)C1=O.O=C(O)C(F)(F)F.O=C(O)C(F)(F)F
- Percent Effect (30.3 µM, […]): -47.24%

SMILES: CN1C(Cn2cccn2)C[C@@H]2CN(Cc3cccnc3)CC[C@@H]21.O=C(O)C(F)(F)F.O=C(O)C(F)(F)F.O=C(O)C(F)(F)F.O=C(O)C(F)(F)F (some centres undefined)
- Percent Effect (30.3 µM, […]): -14.63%

SMILES: COCCN1CCO[C@@H]2CN(S(=O)(=O)c3cccnc3)C[C@@H]2C1.O=C(O)C(F)(F)F.O=C(O)C(F)(F)F
- Percent Effect (30.3 µM, […]): -14.72%
